In PubChem BioAssay:
Active and inactive are the calls of the source. Unless noted, the rule behind the calls is not given here.

How the values were obtained:
[1] = compounds binding Alexa647 anti-His antibody – biochemical, small-molecule microarray, 635 nm fluorescence, artefact control for SMM control protein annotation, primary screen (AID 1128); conditions: higher = more signal;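 note: score merges feature fluorescence with signal-to-noise for each printed compound spot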
[2] = tested on: Human papillomavirus type 1a E7 protein (residues 1-88); test: HPV1a E7 small-molecule binders, primary screen, biochemical, small-molecule microarray, residues 1-88, 635 nm (AID 1129); conditions: small-molecule microarray binding, fluorescence 635 nm; higher = more signal
[3] = target: Focal adhesion kinase 1 (Homo sapiens) (UniProt Q05397); test: PTK2 protein binding on printed compound slides – biochemical, small-molecule microarray, 635/667 nm fluorescence, BSA, DTT, primary screen (AID 1130); conditions: 635 nm fluorescence, higher = more signal;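 note: composite of spot emission at 667 nm and signal to noise over triplicate slides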
Chain of Focal adhesion kinase 1 (Homo sapiens) (Q05397 whole entry, looked up): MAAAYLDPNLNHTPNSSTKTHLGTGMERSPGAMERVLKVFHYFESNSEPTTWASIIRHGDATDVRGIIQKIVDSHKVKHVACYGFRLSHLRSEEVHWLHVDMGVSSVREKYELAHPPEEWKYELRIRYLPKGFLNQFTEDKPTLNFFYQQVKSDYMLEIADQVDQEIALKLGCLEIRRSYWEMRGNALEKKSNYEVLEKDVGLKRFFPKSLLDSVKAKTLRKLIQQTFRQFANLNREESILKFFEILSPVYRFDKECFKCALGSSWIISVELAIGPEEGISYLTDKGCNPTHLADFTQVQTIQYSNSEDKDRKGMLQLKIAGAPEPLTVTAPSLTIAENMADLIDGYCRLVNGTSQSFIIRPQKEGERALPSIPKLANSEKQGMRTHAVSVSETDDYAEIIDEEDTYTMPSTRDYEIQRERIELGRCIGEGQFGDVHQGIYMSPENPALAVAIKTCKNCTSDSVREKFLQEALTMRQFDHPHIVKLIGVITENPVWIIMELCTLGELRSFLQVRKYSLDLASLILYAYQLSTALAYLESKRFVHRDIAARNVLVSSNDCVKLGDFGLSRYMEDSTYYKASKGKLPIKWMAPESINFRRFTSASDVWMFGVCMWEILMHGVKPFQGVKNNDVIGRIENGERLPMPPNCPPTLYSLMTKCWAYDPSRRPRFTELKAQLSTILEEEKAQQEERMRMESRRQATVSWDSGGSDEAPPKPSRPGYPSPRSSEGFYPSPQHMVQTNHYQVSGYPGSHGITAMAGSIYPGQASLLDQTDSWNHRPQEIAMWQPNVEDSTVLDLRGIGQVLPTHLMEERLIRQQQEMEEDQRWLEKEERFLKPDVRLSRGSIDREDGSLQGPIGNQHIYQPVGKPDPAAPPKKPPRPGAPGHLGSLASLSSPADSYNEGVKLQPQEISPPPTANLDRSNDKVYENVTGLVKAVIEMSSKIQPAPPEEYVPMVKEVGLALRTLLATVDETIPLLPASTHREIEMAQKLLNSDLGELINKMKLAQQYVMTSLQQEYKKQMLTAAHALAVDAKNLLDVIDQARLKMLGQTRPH

[4] = tested on: Fibrinogen (Alexa647-labelled); test: Alexa647-fibrinogen binding to printed small molecules – biochemical, small-molecule microarray, 635/667 nm fluorescence, artefact control for SMM control-protein annotation, profiling panel (AID 1131); conditions: fibrinogen-A647 binding fluorescence, higher = more signal;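 note: z-score merges 667 nm fluorescence with per-spot signal-to-noise over triplicate slides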
[5] = target: Follistatin (Homo sapiens) (UniProt P19883); test: FST protein binding to printed compounds – biochemical, small-molecule microarray, 635/667 nm fluorescence, primary screen (AID 1132); conditions: 635 nm fluorescence, higher = more signal
Chain of Follistatin (Homo sapiens) (P19883 whole entry, looked up): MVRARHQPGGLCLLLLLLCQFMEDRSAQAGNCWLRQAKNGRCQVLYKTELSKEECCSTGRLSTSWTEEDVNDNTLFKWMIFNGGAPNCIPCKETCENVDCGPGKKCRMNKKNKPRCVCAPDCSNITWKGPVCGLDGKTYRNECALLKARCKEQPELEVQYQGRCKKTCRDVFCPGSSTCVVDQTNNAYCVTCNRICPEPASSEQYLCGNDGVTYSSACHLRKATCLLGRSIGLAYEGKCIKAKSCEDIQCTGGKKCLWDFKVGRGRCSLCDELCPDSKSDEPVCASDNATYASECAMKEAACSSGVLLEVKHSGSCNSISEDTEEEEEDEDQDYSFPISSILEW

[6] = target: Fibroblast growth factor 2 (Homo sapiens) (UniProt P09038); test: basic fibroblast growth factor binding to printed compounds – biochemical, small-molecule microarray, 635/667 nm fluorescence, primary screen (AID 1133); conditions: FGF2, fluorescence 635/667, higher = more signal
Chain of Fibroblast growth factor 2 (Homo sapiens) (P09038 whole entry, looked up): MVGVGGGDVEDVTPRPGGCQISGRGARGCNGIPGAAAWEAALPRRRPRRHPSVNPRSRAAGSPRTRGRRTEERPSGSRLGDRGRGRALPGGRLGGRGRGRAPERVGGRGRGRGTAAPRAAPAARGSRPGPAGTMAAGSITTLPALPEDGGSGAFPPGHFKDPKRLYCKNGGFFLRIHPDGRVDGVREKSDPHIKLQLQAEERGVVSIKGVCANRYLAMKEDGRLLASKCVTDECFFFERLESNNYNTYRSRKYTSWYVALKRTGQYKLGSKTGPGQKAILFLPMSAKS

[7] = JC-1 mitochondrial potential readout, lung cancer cells – cell-based, A549, JC-1 fluorescence, basal, 24 h, 100 nL, profiling panel (AID 1138); conditions: higher = more signal;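 note: A549 lung adenocarcinoma cells under basal conditions with no added stimulus; test concentration not given here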
Lefty1 = Lefty1 protein binding to printed compounds – biochemical, small-molecule microarray, 635/667 nm fluorescence, primary screen (AID 1139); conditions: fluorescence 635/667, higher = more signal
[8] = tested on: wheat germ agglutinin (Triticum aestivum), Alexa647-labelled; test: Alexa647-WGA lectin binding to printed small molecules – biochemical, small-molecule microarray, 635/667 nm fluorescence, artefact control for SMM control-protein annotation, profiling panel (AID 1140); conditions: WGA-A647 binding, 635 nm fluorescence, higher = more signal;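 note: score merges 667 nm feature emission with signal to noise over triplicate slides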
[9] = target: Luciferin 4-monooxygenase (Photinus pyralis) (UniProt P08659); test: inhibition of purified Photinus pyralis luciferase – biochemical, luminescence, purified enzyme, 2006 set, primary screen (AID 1141); conditions: purified firefly luciferase, SteadyGlo luminescence, 30 min; higher = more signal, called active from +8 up or from −8 down;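 note: cell-free assay with purified firefly luciferase at 100 ng per well in PBS; test concentration not given here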
Chain of Luciferin 4-monooxygenase (Photinus pyralis) (P08659 whole entry, looked up): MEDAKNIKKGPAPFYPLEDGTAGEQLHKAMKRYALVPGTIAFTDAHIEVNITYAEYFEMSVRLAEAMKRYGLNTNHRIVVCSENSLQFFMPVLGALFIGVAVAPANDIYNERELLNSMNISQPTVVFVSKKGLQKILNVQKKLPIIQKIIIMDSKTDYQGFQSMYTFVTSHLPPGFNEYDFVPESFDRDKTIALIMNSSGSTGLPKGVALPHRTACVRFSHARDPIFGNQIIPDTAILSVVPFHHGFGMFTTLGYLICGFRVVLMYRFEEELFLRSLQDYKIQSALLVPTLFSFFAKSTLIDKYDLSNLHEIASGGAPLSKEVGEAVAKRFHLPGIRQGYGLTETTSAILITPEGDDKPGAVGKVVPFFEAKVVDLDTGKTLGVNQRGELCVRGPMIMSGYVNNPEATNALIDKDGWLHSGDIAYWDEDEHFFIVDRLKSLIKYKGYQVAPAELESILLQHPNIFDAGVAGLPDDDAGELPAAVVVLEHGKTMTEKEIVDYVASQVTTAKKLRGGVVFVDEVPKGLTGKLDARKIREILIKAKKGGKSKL

[10] = tested on: Wnt5a (protein binding on small-molecule microarray); test: small molecules binding Wnt5a protein – biophysical, small-molecule microarray, 635/667 nm fluorescence, primary screen (AID 1142); conditions: 635 nm fluorescence, higher = more signal;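 note: fluorescence read at 667 nm with signal to noise per printed feature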
[11] = ATP-based viability of Huh7 replicon cells – cell-based, CellTiter-Glo luminescence, basal, 48 h, cytotoxicity control for HCV replication inhibitor project, primary screen (AID 1143); conditions: higher = more signal, called active from +8 up or from −8 down;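 note: Huh7 hepatoma cells carrying a hepatitis C replication reporter with no stimulus; test concentration not given here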
[12] = Pseudomonas biofilm growth suppression – PAO1 strain, BacTiter-Glo luminescence, LB-PBS, primary screen (AID 1144); conditions: P. aeruginosa PAO1 biofilm, 12 h, higher = more signal
[13] = basal CRE-LacZ reporter activity in PC12 – cell-based, unstimulated, primary screen (AID 1145); conditions: no forskolin, luminescence, 4.5 h, higher = more signal, called active from +8 up or from −8 down
[14] = forskolin-driven CRE-LacZ activity in PC12 – cell-based, CRE-LacZ reporter, forskolin-stimulated, primary screen (AID 1146); conditions: luminescence, 4.5 h, higher = more signal, called active from +8 up or from −8 down;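 note: PC12 cells with 6xCRE LacZ reporter stimulated by forskolin 10 µM; beta-galactosidase reporter signal reflecting CREB driven transcription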
[15] = target: Streptavidin (Streptomyces avidinii) (UniProt P22629); test: compounds binding control protein streptavidin – biophysical, small-molecule microarray, 635/667 nm fluorescence, artefact control for SMM compound annotation, primary screen (AID 1147); conditions: higher = more signal;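 note: signal reflects streptavidin binding to arrayed compounds as a control protein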
Chain of Streptavidin (Streptomyces avidinii) (P22629 whole entry, looked up): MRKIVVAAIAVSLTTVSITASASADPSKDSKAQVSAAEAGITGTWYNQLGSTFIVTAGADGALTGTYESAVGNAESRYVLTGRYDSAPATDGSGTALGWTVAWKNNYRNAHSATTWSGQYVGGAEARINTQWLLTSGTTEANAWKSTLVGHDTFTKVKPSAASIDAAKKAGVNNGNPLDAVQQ

[16] = probe aInhba binding on compound microarray – biochemical, small-molecule microarray, 635/667 nm fluorescence, primary screen (AID 1148); conditions: higher = more signal;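 note: score merges 667nm spot fluorescence with signal-to-noise for antibody binding to printed compounds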
Torsin-1A (Homo sapiens) [17] = target: Torsin-1A (Homo sapiens) (UniProt O14656); test: TOR1A wild-type binding on microarray – cell lysate, small-molecule microarray, lysate, 635/667 nm, primary screen (AID 1149); conditions: COS7 hTOR1A-WT lysate, 635 nm fluorescence, higher = more signal
Chain of Torsin-1A (Homo sapiens) (O14656 whole entry, looked up): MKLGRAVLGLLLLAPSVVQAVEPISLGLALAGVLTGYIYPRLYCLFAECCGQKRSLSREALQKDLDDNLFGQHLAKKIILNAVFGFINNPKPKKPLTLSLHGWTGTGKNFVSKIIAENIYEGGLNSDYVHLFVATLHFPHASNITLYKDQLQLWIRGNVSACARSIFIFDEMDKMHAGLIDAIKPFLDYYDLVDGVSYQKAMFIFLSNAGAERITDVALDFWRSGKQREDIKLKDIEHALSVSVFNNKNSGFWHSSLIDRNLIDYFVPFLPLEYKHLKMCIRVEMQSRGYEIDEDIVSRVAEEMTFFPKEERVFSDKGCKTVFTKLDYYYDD

Torsin-1A (Homo sapiens) [18] = target: Torsin-1A (Homo sapiens) (UniProt O14656); test: torsin A mutant lysate binding on microarrays – cell lysate, small-molecule microarray, COS7 lysate, 635/667 nm fluorescence, primary screen (AID 1150); conditions: COS7 hTOR1A mutant lysate, 635 nm fluorescence, higher = more signal;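 note: score pools 667 nm emission and signal to noise measuring lysate protein binding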
[19] = tested on: Sonic hedgehog protein (Shh); test: Sonic hedgehog microarray binding compounds – biochemical, small-molecule microarray, 635/667 nm fluorescence, primary screen (AID 1151); conditions: 635 nm fluorescence, higher = more signal;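 note: Shh protein binding to compounds spotted on small-molecule microarray slides; score combines spot fluorescence intensity with signal-to-noise across triplicate slides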

Compound `O=C(C=C(CC(O)c1cccc(Cl)c1)OCCF)OCCF` (stereo not given) has a composite z-score [1] of -0.144, a composite z-score [2] of -1.59 and a composite z-score [3] of -0.401. For the same compound, the composite z-score [4] was -1.35, the composite z-score [5] was -0.885 and the composite z-score [6] was -0.576. It also gave a z-score [7] of 0.0691, a composite z-score (Lefty1) of -0.94 and a composite z-score [8] of -0.442. The z-score [9] was 0.364 (inactive), the composite z-score [10] was -0.234 and the z-score [11] was -3.1 (inactive). For the same compound, the z-score [12] was 0.117 (inactive), the z-score [13] was 0.481 (inactive) and the z-score [14] was -0.722 (inactive). For the same compound, the composite z-score [15] was -0.0847, the composite z-score [16] was -0.267 and the composite z-score (Torsin-1A (Homo sapiens) [17]) was -0.489. The composite z-score (Torsin-1A (Homo sapiens) [18]) was -0.167 and the composite z-score [19] was -0.335.
`COc1ccc(CCNC(=O)[C@@H]2c3ccccc3C(=O)N(Cc3ccccc3C(F)(F)F)[C@H]2c2ccc(CO)cc2)cc1` gave a composite z-score [1] of 0.263, a composite z-score [2] of 0.656 and a composite z-score [3] of 0.495. The composite z-score [4] was -0.731, the composite z-score [5] was 0.566 and the composite z-score [6] was -0.388. The z-score [7] was 1.07, the composite z-score (Lefty1) was -0.526 and the composite z-score [8] was 0.665. For the same compound, the z-score [9] was 0.912 (inactive), the composite z-score [10] was -0.189 and the z-score [11] was -2.64 (inactive). For the same compound, the z-score [12] was -0.984 (inactive), the z-score [13] was -0.295 (inactive) and the z-score [14] was -0.132 (inactive). The composite z-score [15] was -0.752, the composite z-score [16] was -0.168 and the composite z-score (Torsin-1A (Homo sapiens) [17]) was -1.27. It also gave a composite z-score (Torsin-1A (Homo sapiens) [18]) of 0.714 and a composite z-score [19] of -0.25.
`CC(C)CNC(=O)[C@@]1(c2ccc([N+](=O)[O-])cc2)CC(=O)N(C(C)C)[C@@H]1c1ccc(CO)cc1` showed a composite z-score [1] of 0.217, a composite z-score [2] of -0.467 and a composite z-score [3] of -0.362. For the same compound, the composite z-score [4] was -1.2, the composite z-score [5] was 0.272 and the composite z-score [6] was -1.25. For the same compound, the z-score [7] was -0.0836, the composite z-score (Lefty1) was -0.455 and the composite z-score [8] was 0.486. The z-score [9] was 1.18 (inactive), the composite z-score [10] was -0.618 and the z-score [11] was -4.3 (inactive). The z-score [12] was -1.28 (inactive), the z-score [13] was -1.06 (inactive) and the z-score [14] was 0.107 (inactive). For the same compound, the composite z-score [15] was -1.19, the composite z-score [16] was -0.233 and the composite z-score (Torsin-1A (Homo sapiens) [17]) was -0.486. For the same compound, the composite z-score (Torsin-1A (Homo sapiens) [18]) was -1.29 and the composite z-score [19] was 0.225.
With `Cc1ccccc1C(O)C1C=CC2C(=O)N(C)C(=O)C2N1Nc1ccc([N+](=O)[O-])cc1[N+](=O)[O-]` (stereo not given) the composite z-score [1] was 0.509, the composite z-score [2] was 1.27 and the composite z-score [3] was 0.646. The composite z-score [4] was 1.02, the composite z-score [5] was 0.674 and the composite z-score [6] was -0.38. For the same compound, the z-score [7] was 0.668, the composite z-score (Lefty1) was -0.167 and the composite z-score [8] was 0.913. For the same compound, the z-score [9] was 0.147 (inactive), the composite z-score [10] was 0.483 and the z-score [11] was -0.157 (inactive). For the same compound, the z-score [12] was 0.262 (inactive), the z-score [13] was 0.443 (inactive) and the z-score [14] was 0.57 (inactive). For the same compound, the composite z-score [15] was 1.04, the composite z-score [16] was 0.138 and the composite z-score (Torsin-1A (Homo sapiens) [17]) was -0.0091. For the same compound, the composite z-score (Torsin-1A (Homo sapiens) [18]) was 0.94 and the composite z-score [19] was -0.457.
With `O=C(NCc1ccccc1)[C@]1(Cc2ccccc2)N=C(c2ccc(OCCCO)cc2)O[C@@H]1c1ccccc1` the composite z-score [1] was 2.31, the composite z-score [2] was 1.2 and the composite z-score [3] was 0.121. The composite z-score [4] was 0.817, the composite z-score [5] was -0.0037 and the composite z-score [6] was -0.0759. The z-score [7] was 2, the composite z-score (Lefty1) was -0.501 and the composite z-score [8] was 0.648. The z-score [9] was -0.794 (inactive), the composite z-score [10] was 0.53 and the z-score [11] was -4.62 (inactive). For the same compound, the z-score [12] was -0.621 (inactive), the z-score [13] was -0.0576 (inactive) and the z-score [14] was -1.02 (inactive). The composite z-score [15] was 0.621, the composite z-score [16] was 0.0053 and the composite z-score (Torsin-1A (Homo sapiens) [17]) was -0.0377. The composite z-score (Torsin-1A (Homo sapiens) [18]) was 0.621 and the composite z-score [19] was -0.468.
